Experimental data: PubChem BioAssay AID1645850 (National Center for Advancing Translational Sciences (NCATS), 2021)
Records with an inconclusive call do not appear. Active and inactive are the calls of the source. Calls come from the whole dose curve; as a rule, active = well fitted curve in the direction sought with a large enough effect in the repeat runs; inconclusive = weak or mixed curves, or another doubt; inactive = no such curve, though single readings can be large or run the other way.

Test: Comparison of Janus kinase inhibitors to block the type I interferon pathway in human skeletal muscle cells: CTG Counterscreen
Excerpt: Assay Submitter (PI): Travis B. Kinder Ph.D.
National Center for Advancing Translational Sciences (NCATS)
The family of Janus kinases (JAK1, JAK2, JAK3, TYK2) mediate signal transduction from cytokine receptors through phosphorylation and activation of intracellular signaling pathways and transcription factors. Small molecule antagonists of JAKs (jakinibs) have been developed with varying selectivity for the use in malignancies and immune regulation. […] We have assayed a library of 48 jakinibs for their ability to inhibit the JAK1/TYK2-dependent type I interferon (IFN) - major histocompatibility complex (MHC) class I pathway in human skeletal muscle cells genome-engineered to fuse a pro-luminescent HiBiT peptide to endogenous MHC class I.
The assay utilized CRISPR/Cas9 genome-engineered immortalized human myoblasts, C25cl48, where a pro-luminescent reporter HiBit was fused to the C-terminus of endogenous MHC class I allele HLA-B*08:01 (HLA-B HiBit myoblasts) (Kinder et al., 2020). […] After 24 hrs of treatment, cells were assayed by CellTiter-Glo Luminescent Cell Viability Assay (Promega) and luminescence measured by a ViewLux 1430 Ultra HTS (Perkin Elmer). […]
7; Detector; 5 sec; Measure luminescence with ViewLux 1430 Ultra HTS (Perkin Elmer). […]

Compound	outcome
CC(C)(O)/C=C\C(=O)[C@](C)(O)[C@H]1[C@H](O)C[C@]2(C)[C@@H]3CC=C4[C@@H](C=C(O)C(=O)C4(C)C)[C@]3(C)C(=O)C[C@@]12C	inactive
CC1CCCCCC(=O)c2c(O)cc(O)cc2CC(=O)O1 (configuration not stated)	inactive
